# Experimental data published in PubChem BioAssay (NCI).
# Compounds without any hit were thinned out: in the full panel of roughly 83,000, 20% have a hit.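 Results are percent growth after 48 hours of single-concentration exposure. 100 means growth as in untreated cells, lower positive values show inhibition; negative values down to -100 show cell death.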 Unmarked numbers belong to inactive results. The source made the active and inactive calls. Rule for the calls: active = growth percent below 10; inactive = the rest.
# Assays:
# Assay in all cases: NCI-60 one-dose screen, 48 h (100 = growth as untreated, 0 = no growth, -100 = all killed)
# Conditions in all cases: 10 µM
# SK-MEL-2 melanoma = system: SK-MEL-2 melanoma
# EKVX NSCLC = system: EKVX NSCLC
# SN12C renal = system: SN12C renal
# UO-31 renal = system: UO-31 renal
# TK-10 renal = system: TK-10 renal
# ACHN renal = system: ACHN renal
# CAKI-1 renal = system: CAKI-1 renal
# A498 renal = system: A498 renal
# CCRF-CEM leukemia = system: CCRF-CEM leukemia
# MOLT-4 leukemia = system: MOLT-4 leukemia
# SR leukemia = system: SR leukemia
# RPMI-8226 leukemia = system: RPMI-8226 leukemia
# OVCAR-8 ovarian = system: OVCAR-8 ovarian
# OVCAR-5 ovarian = system: OVCAR-5 ovarian
# OVCAR-4 ovarian = system: OVCAR-4 ovarian
# SK-OV-3 ovarian = system: SK-OV-3 ovarian
# IGROV1 ovarian = system: IGROV1 ovarian
# OVCAR-3 ovarian = system: OVCAR-3 ovarian
# HS 578T breast = system: HS 578T breast
# NCI/ADR-RES ovarian = system: NCI/ADR-RES ovarian
SMILES,growth (SK-MEL-2 melanoma),growth (EKVX NSCLC),growth (SN12C renal),growth (UO-31 renal),growth (TK-10 renal),growth (ACHN renal),growth (CAKI-1 renal),growth (A498 renal),growth (CCRF-CEM leukemia),growth (MOLT-4 leukemia),growth (SR leukemia),growth (RPMI-8226 leukemia),growth (OVCAR-8 ovarian),growth (OVCAR-5 ovarian),growth (OVCAR-4 ovarian),growth (SK-OV-3 ovarian),growth (IGROV1 ovarian),growth (OVCAR-3 ovarian),growth (HS 578T breast),growth (NCI/ADR-RES ovarian)
COc1ccc(Cn2cc3c(c2-c2ccccc2)CC(C)(C)c2cnoc2-3)cc1,53%,38.7%,50.6%,43.9%,75%,53.9%,6.85% (active),49.4%,22.7%,40%,24.5%,32.2%,50.4%,78%,60.4%,20%,44.6%,6.6% (active),9.84% (active),18.7%
O=[N+]([O-])c1ccc2c(c1)Cc1cc(I)ccc1-2,109%,84.6%,107%,91.9%,118%,110%,102%,102%,96.8%,91.8%,92.4%,98.4%,118%,97%,117%,123%,104%,110%,101%,104%
Cc1ccc(NS(=O)(=O)c2ccccc2)c(NS(=O)(=O)c2ccccc2)c1,98.6%,93.8%,90.4%,69.4%,112%,94.3%,93.2%,115%,96%,105%,117%,93.4%,105%,104%,97%,102%,107%,98%,91.1%,94.7%
CC(=O)Oc1ccc(C2=Cc3ccc(OC(C)=O)cc3OC2C)cc1 (centres undefined),61%,56.7%,66.9%,18.6%,82.7%,10%,43.6%,82.6%,24.3%,36.7%,8.85% (active),19.5%,60.9%,122%,79.4%,81%,55.8%,33.1%,42.8%,25%
CCSc1nc2c([nH]1)c(=O)n(C)c(=S)n2C,111%,95.5%,107%,98.2%,101%,102%,100%,108%,100%,108%,118%,112%,108%,99.1%,114%,103%,116%,112%,115%,105%
COc1ccc(Cn2cc3c(c2-c2cc(OC)c(OC)c(OC)c2)CCc2cnoc2-3)cc1N,37.1%,27.4%,27.6%,40.4%,75.6%,38.8%,6.52% (active),25%,23.7%,24.6%,14.8%,25.7%,28%,52.4%,37.6%,2.09% (active),7.25% (active),1.74% (active),10.4%,6.71% (active)
O=C(CCc1ccccc1)N1CCN(C(=O)CCc2ccccc2)CC1,104%,115%,96.9%,60.1%,111%,104%,95.1%,152%,88.2%,88.6%,94.3%,92.3%,96%,110%,101%,115%,99.7%,118%,–,108%
O=C(c1ccccc1)C(Sc1ccccc1)c1ccccc1 (centres undefined),62%,106%,87.7%,79.9%,101%,34.5%,82.5%,92.1%,–,67%,49.2%,81.7%,86.8%,96%,78.7%,103%,83.8%,109%,100%,82.7%
CCCCNC(=O)Oc1ccc(/C(=C(\C)c2ccc(OC)cc2)c2ccc(OCCN3CCCCC3)cc2)cc1,67.8%,68.3%,69.1%,11.2%,102%,78.6%,60.3%,71%,58.5%,20.1%,-22.9% (active),29%,–,74.9%,64.8%,66.7%,64.7%,73.6%,48.5%,68.2%
CCCCCN(CCCCC)C(C)C(O)c1ccc2cc(Cl)c3ccccc3c2c1 (centres undefined),87%,102%,89.6%,70.6%,94.8%,102%,87.4%,83.1%,92.2%,98.6%,84.7%,84.1%,99.9%,–,105%,88.8%,98.3%,97.4%,89.4%,98.9%
Cc1cc(C#Cc2ccccc2)ccc1-n1c(/C=C/c2cc(O)ccc2O)nc2ccccc2c1=O,-12.9% (active),-7.48% (active),-5.43% (active),-27.9% (active),29.7%,8.83% (active),-5.93% (active),41%,7.82% (active),3.81% (active),-26% (active),-18.1% (active),16.3%,-24.5% (active),19.2%,-49.3% (active),-12.6% (active),-46.2% (active),–,6.37% (active)
O=C(NCc1cn(Cc2cccc(Oc3ccccc3)c2)nn1)c1cccnc1Nc1ccccc1,55.1%,58.7%,50.2%,54.4%,85.2%,54.5%,48.1%,19.7%,–,38%,16.3%,52.7%,62.6%,89.1%,74.9%,49.6%,94.1%,42.1%,54.7%,23.6%
CC(=O)CS(C)(=O)=O,103%,93.6%,105%,92.4%,103%,106%,101%,98.8%,103%,106%,94.8%,105%,105%,102%,112%,104%,108%,111%,–,109%
CCOC(=O)c1cc2c(n1Cc1cccc(OC)c1)-c1oncc1CC2,34.7%,50.6%,37.1%,-0.772% (active),53.2%,42.8%,7.23% (active),10.8%,–,33.1%,13.3%,37%,41.7%,73%,69.1%,29.7%,19.6%,-16.4% (active),-15.6% (active),6.41% (active)
Cc1ccc(S(=O)(=O)Oc2ccccc2-c2ccccc2)cc1,28.8%,46%,39.2%,22.5%,45.5%,44.2%,14%,6.79% (active),18%,20.7%,8.73% (active),34.4%,41.6%,63.6%,60.7%,23%,35.6%,-28.1% (active),–,-7.58% (active)
COc1c(C)c(C)c(OC)c2c1[nH]c(=O)c1c3cccnc3cn21,110%,100%,99.5%,91.2%,117%,114%,104%,120%,101%,99.4%,94.8%,108%,111%,122%,–,103%,–,104%,99.5%,110%
